Assay outcomes as filed in PubChem BioAssay.
SARS PLpro yeast: SARS-CoV PLP inhibition in yeast; Potency, µM (series often up to 32.9 µM), usual class: activators; S. cerevisiae expressing SARS-CoV PLpro, growth rescue; 0.19% of 330,000 active; calls by dose curve; note: nearly all actives have a fitted effect of over 55% in size
Pf growth 96h: inhibits malaria parasite growth, 96 h; P. falciparum luciferase reporter growth, 96 h; Potency, µM (doses to about 28.7 µM), hits mostly inhibitors; 6.9% of 320,000 active; AID 504834
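Two parasite generations (96 h, 37 C, 5% CO2) of compound exposure in infected erythrocytes (0.05% parasitemia, 2% hematocrit). Luciferase-reporter P. falciparum; decreased luminescence indicates inhibited growth, aimed at apicoplast-acting delayed death.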
Sm TGR block: inhibitors of Schistosoma mansoni thioredoxin glutathione reductase; Q962Y6; purified TGR, DTNB reduction, TNB absorbance 405 nm; Potency, µM (series often up to 114 µM), hits mostly inhibitors; 3% of 360,000 active; AID 485364; note: nearly all actives have a fitted effect of over 60% in size
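TGR 20 nM + NADPH 100 uM (dispensed conc.), cpd preinc 15 min RT; start with NADPH (500 uM addition) then DTNB (15 mM addition). Kinetic TNB absorbance, 405 nm filter. Four-parameter Hill fit across titration.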
Pf growth 48h: P. falciparum growth inhibition at 48 hours (one generation) | P. falciparum luciferase growth in erythrocytes, 48 h | Potency, µM (doses to about 28.7 µM), actives largely listed as inhibitors | 5.9% of 310,000 active
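Here the parasites carry a stable luciferase gene and grow inside erythrocytes in Albumax-based RPMI medium with compound for one erythrocytic cycle. Activity is scored as loss of luminescent signal.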
Each line names hits and unclear results; the compound was inactive in the other large screens. Only some compounds are listed: those with a hit (about 12% of all), similar ones and a draw of the others. Unless noted, calls come from the whole dose curve; as a rule, active = well fitted curve in the direction sought with a large enough effect; inconclusive = small, poorly fitted or top-dose-only effect, or another doubt; inactive = no such curve, though single readings can be large; an effect the other way counts as inactive or inconclusive.

Cc1cc(C)cc(NC(=O)CSc2nnc(CNC(=O)c3c(F)cccc3Cl)o2)c1	none (no result: SARS PLpro yeast, Pf growth 96h, Pf growth 48h)
Cc1cc(C)c2c(NC(=S)NC(=O)c3ccccc3)nn(C)c2n1	Sm TGR block inconclusive, Pf growth 48h inconclusive
CCOc1ccc(-c2n[nH]c(C)c2-c2ccccc2OC)c(O)c1	Pf growth 48h 3.29µM
CCc1cccc(CC)c1-n1c(SCC(=O)N2CCCc3ccccc32)nc(O)cc1=O	none (no result: Pf growth 96h, Sm TGR block, Pf growth 48h)
COc1ccc(C2CC(=O)N3CN(c4ccc(C)c(Cl)c4)CSC3=C2C#N)cc1OC (stereo unspecified)	Sm TGR block 50µM (no result: Pf growth 48h)
CC1(C)CC(=O)C2=C(C1)NC1=C(C(=O)c3ccccc31)C2c1ccc(O)cc1 (stereo unspecified)	Pf growth 96h inconclusive, Pf growth 48h inconclusive
Nc1cc(Cl)ccc1N1CCCCC1	none
O=C(CN1C2CCCC1CC(NC(=O)c1ccccc1)C2)Nc1ccccc1 (stereo unspecified)	Pf growth 96h 8.3µM, Pf growth 48h inconclusive
CC(Oc1ccccc1)C(=O)Nc1ccc(NC(=O)c2ccccc2)cc1 (stereo unspecified)	Pf growth 48h inconclusive
CC(C)n1c(O)c(N=NC(=O)Cc2csc(N3CCOCC3)n2)c2ccccc21	Pf growth 96h inconclusive, Pf growth 48h 13µM
Cc1ccc(C)c(CN2CCC(CNC(=O)Nc3ccc(Br)cc3F)CC2)c1	Pf growth 48h 13.1µM
CCOC(=O)N1CCc2c(sc(NCc3ccc(OC)c(Br)c3)c2C(=O)Nc2cc(OC)ccc2OC)C1	none (no result: SARS PLpro yeast, Pf growth 96h, Pf growth 48h)
O=C(CCCCCn1c(SCc2ccncc2)nc2ccccc2c1=O)NCc1ccco1	Sm TGR block 44.7µM, Pf growth 48h 8.28µM
O=C(CCS(=O)(=O)Cc1ccccc1)N1CCN(c2ccc([N+](=O)[O-])cc2)CC1	Pf growth 96h inconclusive, Sm TGR block 25µM, Pf growth 48h inconclusive
O=C(NCc1ccncc1)c1ccc(S(=O)(=O)Nc2ccccc2)cc1	none
CC(=O)c1ccc(S(=O)(=O)N2CCc3ccccc3C2)cc1	Pf growth 96h inconclusive
Cc1nc(N2CCOCC2)[nH]c(=O)c1C(O)C(Cl)(Cl)Cl (stereo unspecified)	Sm TGR block 44.7µM
COc1ccc(-c2cc3ccccc3oc2=O)cc1NC(=O)c1ccc([N+](=O)[O-])o1	Pf growth 96h 2.62µM, Pf growth 48h inconclusive
CNC(=O)C1CCC(Cn2c(=O)c3sccc3n(CC(=O)NCc3ccc(C)cc3)c2=O)CC1 (stereo unspecified)	none (no result: SARS PLpro yeast, Pf growth 96h, Pf growth 48h)
O=C1CSC(c2cn(-c3ccccc3)nc2-c2cc3ccccc3oc2=O)N1Cc1ccco1 (stereo unspecified)	Pf growth 96h inconclusive, Sm TGR block 22µM, Pf growth 48h 10µM
O=C(Oc1ccc(Cl)c2cccnc12)c1ccco1	Pf growth 48h 12µM
CN1/C(=C\C(=O)COC(=O)c2ccc([N+](=O)[O-])o2)C(C)(C)c2ccccc21	Pf growth 96h 13µM, Pf growth 48h inconclusive
O=C(c1c(Cl)cccc1Cl)N1CCN(c2ncccn2)CC1	none (no result: Pf growth 48h)
O=C(CNC(=S)N(Cc1ccccc1)Cc1cccnc1)NCc1ccccc1	Pf growth 96h inconclusive
Cc1ccc(OCC(O)Cn2c(=N)n(CCN3CCCCC3)c3ccccc32)cc1 (stereo unspecified)	Pf growth 48h 3.7µM
Oc1cccc(C=NCc2ccccc2)c1O	Pf growth 96h inconclusive, Sm TGR block 50.1µM
CCN(CC)CCNC(=O)c1ccc(NC(=O)c2cccc(S(=O)(=O)Nc3ccc(C)cc3)c2)cc1	Pf growth 96h 1.17µM, Pf growth 48h 0.37µM
COc1ccc(OC)c(C2=NOC(C(=O)NCc3cccs3)C2)c1 (stereo unspecified)	Pf growth 96h 0.37µM
O=C(NC1CCCCC1)C(c1cccs1)N(Cc1cccs1)C(=O)c1ccco1 (stereo unspecified)	Pf growth 48h 15µM (no result: Pf growth 96h)
Nc1nnnn1/N=C/c1cccc(Oc2ccccc2)c1	Pf growth 96h 7.4µM
CC1(C)Cc2c(sc3nc(=S)[nH]c(N)c23)CO1	Pf growth 96h inconclusive
CCOC(=O)C1=C(CSc2nc(C)ccc2C#N)OC(N)=C(C#N)C1c1cccc(OC)c1OC (stereo unspecified)	Pf growth 96h 6.6µM, Sm TGR block 13µM
O=C(NCc1ccccn1)C1CCN(C(=O)c2cc3sccc3n2Cc2ccc(F)cc2)CC1	Pf growth 96h inconclusive
O=C(NNC(=O)c1ccc(Cl)nc1)c1ccncc1	none
Cn1nnnc1Sc1ncnc2scc(-c3cccc(F)c3)c12	Pf growth 96h inconclusive, Pf growth 48h 4.7µM
CCOc1ccc2[nH]c(=O)c(CN(Cc3nnnn3Cc3ccco3)C3CCCCC3)cc2c1	Sm TGR block 5.6µM, Pf growth 48h 12µM
Cc1cc(N2CCC(C(=O)NC3CC3)CC2)nc(-c2ccccc2)n1	Pf growth 96h inconclusive, Pf growth 48h 3.7µM
COc1cccc(CN(C(=O)Cc2c[nH]c3ccccc23)C(C(=O)NC2CCCCC2)c2cccs2)c1 (stereo unspecified)	Pf growth 96h 11.7µM, Pf growth 48h 9.28µM
CCc1ccc(C(=O)c2cn(CC(=O)NCCc3ccc(OC)c(OC)c3)c3nc(C)ccc3c2=O)cc1	none (no result: SARS PLpro yeast, Pf growth 96h, Pf growth 48h)
Cc1ccc(/C=C/C(=O)OCn2nnc3ccccc3c2=O)o1	none
Cc1c(/C=N/NC(=O)c2cc(=O)[nH]c(=O)[nH]2)c2ccccn2c1C(=O)c1ccccc1	Pf growth 48h 3.29µM (no result: Pf growth 96h)
CC1(C)Cc2nc(-c3ccccc3)nc(SCC(O)CO)c2CO1 (stereo unspecified)	Pf growth 96h 10µM
C#CCOCCOCCOCCNc1nc(N2CCN(C(=O)[C@H](CCCCN)n3cc(CN)nn3)CC2)nc(N2CCN(C(=O)[C@H](CCC(=O)O)n3cc(CN)nn3)CC2)n1	none (no result: Pf growth 96h, Sm TGR block, Pf growth 48h)
O=C(NCc1ccc(Cl)cc1)c1cnc2sc(N3CCCC3)nn2c1=O	none (no result: SARS PLpro yeast, Pf growth 96h, Pf growth 48h)
CN1CCC(N(C)c2nc(-c3ccc([N+](=O)[O-])cc3)nc3ccccc23)CC1	Pf growth 96h 1.47µM, Pf growth 48h inconclusive
C[C@]12C=CC(=O)C=C1CCC1C2C(O)C[C@]2(C)C1CC[C@]2(O)C(=O)CO (stereo partly specified)	none (no result: SARS PLpro yeast, Sm TGR block)
O=[N+]([O-])c1ccccc1/C=N\Nc1nccs1	Pf growth 96h inconclusive
Cc1ccc(NC(=O)/C(C#N)=C\c2ccc(-c3ccc(Cl)cc3)o2)c(C)c1	none (no result: SARS PLpro yeast, Pf growth 96h, Pf growth 48h)
CC1(C)CC(=O)c2c(oc3c(Cl)cc(NS(=O)(=O)c4ccc(Cl)cc4)cc23)C1	none (no result: SARS PLpro yeast, Pf growth 96h, Pf growth 48h)
CC(C)(C)n1nnnc1C(c1ccncc1)N1CCCCCC1 (stereo unspecified)	Pf growth 96h inconclusive
CC(=O)Nc1ccc(OCC(O)Cn2c3ccccc3c3ccccc32)c(C)c1 (stereo unspecified)	Pf growth 96h 10µM, Pf growth 48h inconclusive
CCOC(=O)C1=C(CC)Nc2ccccc2N=C1NC(=O)c1ccc(C)c(S(=O)(=O)N2CCOCC2)c1	Pf growth 96h 10µM, Pf growth 48h inconclusive
CCOC(=O)C(=CNNc1ccccc1)C(=O)OCC	Sm TGR block 2.2µM
N#CCN=C(c1ccccc1)c1ccccc1	none
Cc1ccc2c(CN3CC(C)CC(C)C3)cc(=O)oc2c1 (stereo unspecified)	Sm TGR block 89µM, Pf growth 48h inconclusive
Cc1ccc(C(=O)NC2CCC(C)CC2)s1 (stereo unspecified)	none
